Measured values: PubChem BioAssay AID1159580 (chemical genetic matrix, 2015)
Among all 5,500 compounds or so, about 2,000 (36%) were called active. Another 18% or so got no clear call; they are omitted. Rule as the data show it: active = normalized growth mostly below about 0.91 (no sharp cut-off); inconclusive = no clear call, values can overlap the other calls; inactive = mostly above about 0.92. Some of the results follow.

Experiment: chemical genetic growth profiling, strain panel (AID 1159580);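 also: tested at 20 µM; growth read once vehicle control cultures reached saturation at 30 °C; 1 = growth at the plate median or of vehicle wells; lower values mean less growth of the strain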
Conditions: S. cerevisiae deletion strains, growth OD
[1] = locus YAL013W, strain DEP1, hits give low values
[2] = locus YBR229C, strain ROT2, hits give low values
[3] = locus YDL101C, strain DUN1, hits give low values
[4] = locus YDR150W, strain NUM1, hits give low values
[5] = locus YEL061C, strain CIN8, hits give low values
[6] = locus YGR078C, strain PAC10, hits give low values
[7] = locus YHR030C, strain SLT2, hits give low values
[8] = locus YHR087W, strain rtc3, hits give low values
[9] = locus YJR043C, strain POL32, hits give low values
[10] = locus YJR075W, strain HOC1, hits give low values
[11] = locus YLR039C, strain RIC1, hits give low values
[12] = locus YLR058C, strain SHM2 (second series), hits give low values
[13] = locus YLR085C, strain ARP6, hits give low values
[14] = locus YLR262C, strain YPT6, hits give low values
[15] = locus YML094W, strain GIM5, hits give low values
[16] = locus YMR219W, strain ESC1, hits give low values
[17] = locus YMR263W, strain SAP30, hits give low values
[18] = locus YNL153C, strain GIM3, hits give low values
[19] = locus YNL298W, strain CLA4 (second series), hits give low values
[20] = locus YNL322C, strain KRE1, hits give low values
[21] = locus YNR030W, strain Alg12, hits give low values
[22] = locus YPL055C, strain LGE1, hits give low values
[23] = locus YPL241C, strain CIN2, hits give low values
[24] = locus YPR135W, strain CTF4, hits give low values
[25] = locus YAR019C, strain CDC15, hits give low values
[26] = locus YBL105C, strain PKC1, hits give low values
[27] = locus YBR135W, strain CKS1, hits give low values
[28] = locus YBR136W, strain MEC1, hits give low values
[29] = locus YBR160W, strain CDC28, hits give low values
[30] = locus YDL017W, strain CDC7, hits give low values
[31] = locus YDL028C, strain MPS1, hits give low values
[32] = locus YDL108W, strain KIN28, hits give low values
[33] = locus YDL132W, strain cdc53, hits give low values
[34] = locus YDL214C, strain PRR2, hits give low values
[35] = locus YDR052C, strain DBF4, hits give low values
[36] = locus YDR054C, strain cdc34, hits give low values
[37] = locus YDR226W, strain ADK1, hits give low values
[38] = locus YDR477W, strain SNF1, hits give low values
[39] = locus YER123W, strain YCK3, hits give low values
[40] = locus YER133W, strain GLC7, hits give low values
[41] = locus YFL009W, strain cdc4, hits give low values
[42] = locus YFR003C, strain YPI1, hits give low values
[43] = locus YFR019W, strain FAB1, hits give low values
[44] = locus YFR028C, strain CDC14, hits give low values
[45] = locus YGR040W, strain KSS1, hits give low values
[46] = locus YGR052W, strain FMP48, hits give low values
[47] = locus YGR092W, strain DBF2, hits give low values
[48] = locus YHR079C, strain IRE1, hits give low values
[49] = locus YHR082C, strain KSP1, hits give low values
[50] = locus YHR205W, strain SCH9, hits give low values
[51] = locus YIL147C, strain SLN1, hits give low values
[52] = locus YJL095W, strain BCK1, hits give low values
[53] = locus YJL128C, strain PBS2, hits give low values
[54] = locus YJL157C, strain FAR1, hits give low values
[55] = locus YJR016C, strain ILV3, hits give low values
[56] = locus YJR066W, strain TOR1 (second series), hits give low values
[57] = locus YJR066W, strain TOR1, hits give low values
[58] = locus YKL048C, strain ELM1, hits give low values
[59] = locus YKL067W, strain YNK1, hits give low values
[60] = locus YKL193C, strain SDS22, hits give low values
[61] = locus YKL203C, strain TOR2, hits give low values
[62] = locus YLR113W, strain HOG1, hits give low values
[63] = locus YLR133W, strain CKI1, hits give low values
[64] = locus YLR403W, strain SFP1, hits give low values
[65] = locus YML070W, strain DAK1, hits give low values
[66] = locus YMR001C, strain CDC5, hits give low values
[67] = locus YMR205C, strain PFK2 (second series), hits give low values
[68] = locus YMR277W, strain FCP1, hits give low values
[69] = locus YNL006W, strain LST8, hits give low values
[70] = locus YNL020C, strain ARK1, hits give low values
[71] = locus YNL183C, strain NPR1, hits give low values
[72] = locus YNL207W, strain RIO2, hits give low values
[73] = locus YNL222W, strain SSU72, hits give low values
[74] = locus YNL307C, strain MCK1 (second series), hits give low values
[75] = locus YOL136C, strain PFK27, hits give low values
[76] = locus YOR061W, strain CKA2, hits give low values
[77] = locus YOR119C, strain RIO1, hits give low values
[78] = locus YOR231W, strain MKK1, hits give low values
[79] = locus YOR329C, strain SCD5, hits give low values
[80] = locus YPL031C, strain PHO85, hits give low values
[81] = locus YPL153C, strain RAD53, hits give low values
[82] = locus YPL204W, strain HRR25, hits give low values
[83] = locus YPL209C, strain IPL1, hits give low values
[84] = locus YPL256C, strain CLN2, hits give low values
[85] = locus YPR025C, strain CCL1, hits give low values
[86] = locus YPR106W, strain ISR1, hits give low values
[87] = locus YPR111W, strain DBF20, hits give low values
[88] = strain NNK1, hits give low values
[89] = strain TSCII, hits give low values

Measured: normalized growth

CC1(C)CC(=O)c2c(S(C)(=O)=O)sc(Br)c2C1
inactive: [1] 0.951 | [2] 1.01 | [3] 0.995 | [4] 0.965 | [5] 0.988 | [6] 1.02 | locus YGR229C, strain SMI1, hits give low values 0.981 | [7] 0.921 | [8] 1.02 | [9] 1.03 | [10] 1.03 | locus YKL190W, strain CNB1, hits give low values 0.998 | [11] 0.91 | [12] 1.01 | [13] 0.881 | [14] 0.907 | [15] 0.977 | [16] 0.993 | [17] 0.983 | [18] 1.02 | [19] 0.98 | [20] 1 | [21] 1 | [22] 0.924 | [23] 0.954 | [24] 0.96

O=C(Nc1ccccc1SCc1cccc(C(F)(F)F)c1)c1c(F)cccc1Cl
inactive: [1] 1 | [2] 1.03 | [3] 1 | [4] 1.01 | [5] 1.03 | [6] 1.02 | [7] 1.01 | [8] 0.998 | locus YJL187C, strain SWE1, hits give low values 1.02 | [9] 0.988 | [10] 0.998 | [11] 1.04 | [12] 1.01 | [13] 0.986 | [14] 0.984 | [15] 1 | [16] 1.02 | [17] 0.991 | [18] 1.02 | [19] 1.04 | [20] 1.02 | [21] 0.984 | locus YOL006C, strain TOP1, hits give low values 0.963 | [22] 1.02 | [23] 1.01 | [24] 0.942

CC(O)(CNCc1ccc(Cl)cc1)CSc1ccccc1Cl (stereo not given)
inactive: [25] 0.977 | [26] 0.984 | [27] 0.99 | [28] 0.975 | [29] 0.998 | [30] 0.992 | [31] 0.972 | [3] 0.985 | [32] 0.987 | [33] 0.994 | [34] 0.959 | [35] 1 | [36] 0.988 | [37] 0.98 | [38] 0.952 | [39] 0.862 | [40] 0.952 | [41] 0.99 | locus YFL029C, strain CAK1, hits give low values 0.962 | [42] 0.986 | [43] 0.9 | [44] 0.985 | [45] 0.927 | [46] 1.08 | [47] 0.796 | [7] 0.938 | [48] 1 | [49] 1.03 | [50] 1.02 | [51] 0.978 | [52] 1.02 | [53] 1 | [54] 0.973 | [55] 0.991 | [56] 0.875 | [57] 0.998 | [58] 0.98 | [59] 0.971 | locus YKL101W, strain HSL1, hits give low values 0.963 | [60] 0.985 | [61] 0.981 | [62] 1.07 | [63] 0.976 | [64] 0.963 | [65] 0.974 | [66] 0.982 | [67] 0.977 | [68] 0.99 | [69] 0.997 | [70] 0.991 | locus YNL161W, strain CBK1, hits give low values 0.991 | [71] 1.02 | [72] 0.994 | [73] 0.985 | [74] 0.897 | locus YOL078W, strain AVO1, hits give low values 0.99 | [75] 0.975 | [76] 0.964 | [77] 0.928 | [78] 1.02 | [79] 0.992 | [80] 0.955 | [81] 0.951 | [82] 0.923 | [83] 0.984 | [84] 1.01 | [85] 0.988 | [86] 1 | [87] 0.998 | [88] 1 | [89] 0.987

N#CCC(=O)c1cccc(CSc2ccccc2Cl)c1
inactive: [25] 0.896 | [26] 0.944 | [27] 0.954 | [28] 0.967 | [29] 0.971 | [30] 0.982 | [31] 0.972 | [3] 0.974 | [32] 0.966 | [33] 0.977 | [35] 0.976 | [36] 0.987 | [37] 0.964 | [41] 0.983 | [42] 0.982 | [44] 0.965 | [47] 1.03 | [50] 0.992 | [51] 0.968 | [53] 1.04 | [55] 0.987 | [58] 0.937 | [60] 0.978 | [64] 1 | [66] 0.976 | [67] 0.812 | [68] 0.973 | [71] 0.584 | [72] 0.966 | [73] 0.961 | [74] 1.04 | [79] 0.969 | [83] 0.966 | [85] 0.972 | [86] 0.996 | [87] 0.968 | [88] 0.971 | [89] 0.973
active: [34] 0.617 | [38] 0.417 | [39] 0.243 | [40] 0.639 | [43] 0.31 | [45] 0.456 | [46] 0.473 | [7] 0.114 | [48] 0.209 | [49] 0.293 | [52] 0.213 | [54] 0.42 | [56] 0.313 | [57] 0.353 | [59] 0.59 | [61] 0.529 | [62] 0.56 | [63] 0.512 | [65] 0.405 | [69] 0.319 | [70] 0.437 | [75] 0.382 | [76] 0.553 | [77] 0.504 | [78] 0.43 | [80] 0.189 | [81] 0.21 | [82] 0.162 | [84] 0.343
